Source: PubChem BioAssay
In the library only some 4.2% were active in any assay of this set; here they are far more common.
Sfp inh – blocks B. subtilis Sfp PPTase activity; Biochemical Sfp PPTase activity, qHTS; Potency, µM, for inactives: largest response in the series, negative = inhibition, hits mostly inhibitors; 310,000 compounds, 3.5% hits; AID 1490;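 further: the enzyme is Sfp with the accession as filed and its product quenches rhodamine fluorescence; 0% = enzyme reaction without inhibitor and -100% = no enzyme wells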
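Step 1, compound plus 15 nM Sfp-PPTase, 15 min, room temperature. Step 2, add rhodamine-CoA (5 uM) and BHQ-2-YbbR (12.5 uM). Step 3, read 525/598 nm fluorescence at 0 and 30 min.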
PLK1 PBD inh – inhibitors of human PLK1 polo-box domain binding | P53350 | Plk1 PBD binding of FITC phosphopeptide, fluorescence polarization | Potency, µM, without a hit: max response, negative = inhibition, most hits filed as inhibitors | 360,000 compounds, 2.8% hits | AID 720504; further: series mostly up to about 57 µM; nearly all actives have a fitted effect of over 65% in size
VDR inhibitor – inhibitors of human vitamin D receptor; Potency, µM, for inactives: max response, negative = inhibition, hits mostly inhibitors; 400,000 compounds, 0.93% hits; VDR-SRC2-3 peptide fluorescence polarization, 2 h
Target sequence (P11473 whole entry, looked up): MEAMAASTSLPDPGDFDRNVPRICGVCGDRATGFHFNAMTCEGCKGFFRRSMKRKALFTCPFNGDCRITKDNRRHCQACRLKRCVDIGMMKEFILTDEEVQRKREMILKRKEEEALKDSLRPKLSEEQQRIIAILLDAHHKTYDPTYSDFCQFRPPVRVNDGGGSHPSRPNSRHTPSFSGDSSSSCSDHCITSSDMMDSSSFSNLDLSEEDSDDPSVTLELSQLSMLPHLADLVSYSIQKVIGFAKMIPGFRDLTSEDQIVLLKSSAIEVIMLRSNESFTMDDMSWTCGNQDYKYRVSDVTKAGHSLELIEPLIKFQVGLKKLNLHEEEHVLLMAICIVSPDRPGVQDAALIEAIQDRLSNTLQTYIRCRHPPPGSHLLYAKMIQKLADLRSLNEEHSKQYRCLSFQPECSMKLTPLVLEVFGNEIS
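Fluorescence polarization assay of small-molecule disruption of VDR binding to coregulator peptide SRC2-3. Compounds and controls pin-transferred, then read after 2 h incubation at ambient room temperature.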
ALOX12 inh – ALOX12 (human) lipoxygenase inhibition; P18054; purified 12hLO, xylenol orange hydroperoxide absorbance; Potency, µM (doses to about 108 µM), without a hit: at the highest dose activity change, negative = inhibition, usual class: inhibitors; 580,000 compounds, 1.1% hits; AID 1671190
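Purified human 12hLO (150 nM final) in 25 mM Hepes, 0.01% Triton X-100, pH 7.0 was preincubated 15 min at room temperature with compound. Then 40 uM arachidonic acid was added, 30 min. Hydroperoxide was read by Fe-XO absorbance ratio 573/405 nm.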
Active calls of the source: *; [ ] = dose if it differs, or a comment. The call rests on the fitted dose curve; in most records, active means well fitted curve in the direction sought with a large enough effect; inconclusive means small, poorly fitted or top-dose-only effect, or another doubt; inactive means no such curve, though single readings can be large; an effect the other way counts as inactive or inconclusive. Unless noted, on the % scale 0 is the no-effect control and ±100 the full control effect; potency means the concentration at half of the fitted maximal effect.

Results for Cc1oc(C(C)(C)C)cc1C(=O)NC(Cc1ccccc1)C(=O)O (stereo not given) ?
Sfp inh: 19.6%; PLK1 PBD inh: -7.6%; VDR inhibitor: -14.6%; ALOX12 inh: -9.8%

Results for NS(=O)(=O)c1ccc(CCNC(=O)CSc2ccccc2)cc1 ?
Sfp inh: 9.9%; PLK1 PBD inh: inconclusive; VDR inhibitor: -21.0%; ALOX12 inh: 0.0%

What do the screens show for `Cc1cccc2nc(=S)n(C(=O)c3ccco3)n12`?
Sfp inh: 15.8µM*; PLK1 PBD inh: -18.9%; VDR inhibitor: -15.2%; ALOX12 inh: -3.7%

How did CN1C(=O)C(=C2CCCCCC2)SC1=S do in these assays?
Sfp inh: 56.2µM*; PLK1 PBD inh: -26.0%; VDR inhibitor: -5.7%; ALOX12 inh: inconclusive

What do the screens show for `O=C(COC(=O)c1ccccc1O)NCCCc1ccccc1`?
Sfp inh: -9.3%; PLK1 PBD inh: 29.9µM*; VDR inhibitor: -6.8%; ALOX12 inh: -17.2%

How did Cc1ccn2c(NC3CCCC3)c(-c3cccs3)nc2c1 do in these assays?
Sfp inh: -19.1%; PLK1 PBD inh: 4.23µM*; VDR inhibitor: 39.8µM*; ALOX12 inh: 31.6µM*

What do the screens show for `CCN1C(=O)/C(=C2/C=Cc3ccccc3N2CC)SC1=S`?
Sfp inh: -14.5%; PLK1 PBD inh: -5.9%; VDR inhibitor: -18.9%; ALOX12 inh: inconclusive

What do the screens show for `CC(C)c1cc(=O)n2[nH]c(N)nc2n1`?
Sfp inh: 79.4µM*; PLK1 PBD inh: -20.6%; VDR inhibitor: 4.1%; ALOX12 inh: 6.3%

Results for CCC(=O)NCC(=O)OCC(=O)c1ccccc1 ?
Sfp inh: -0.4%; PLK1 PBD inh: 2.99µM*; VDR inhibitor: -25.7%; ALOX12 inh: -18.2%

What do the screens show for `CCN(CC)C(=O)N1CCCC(Cc2ncc(C)n2Cc2ccccc2)C1` (stereo not given)?
ALOX12 inh: 72.4%

How did CC1(CCc2ccccc2)NC(=O)N(NC(=O)CCc2c[nH]c3ccccc23)C1=O (stereo not given) do in these assays?
ALOX12 inh: 12.4%

Results for Cc1ccc(NC(=O)CSc2ncc(S(=O)(=O)c3ccccc3)c(=O)[nH]2)cc1C ?
Sfp inh: -17.8%; PLK1 PBD inh: -18.3%; VDR inhibitor: -5.0%; ALOX12 inh: 7.3%

Results for COC(=O)c1cc(COC(=O)c2cccnc2SC)oc1C ?
Sfp inh: -5.7%; PLK1 PBD inh: -4.7%; VDR inhibitor: 14.4%; ALOX12 inh: 39.8µM*

Results for Cn1c(-c2ccccc2)cc(=O)n1-c1ccccc1 ?
PLK1 PBD inh: -4.9%; VDR inhibitor: 2.1%; ALOX12 inh: 5.3%

Results for CC1(C)CC(NC(=S)Nc2ccc(S(N)(=O)=O)cc2)CC(C)(C)N1 ?
Sfp inh: -71.3%; PLK1 PBD inh: inconclusive; VDR inhibitor: 10.0%; ALOX12 inh: -5.8%

What do the screens show for `O=C(c1ccco1)n1c(=S)nc2ccccn21`?
Sfp inh: -20.7%; PLK1 PBD inh: 25.1µM*; VDR inhibitor: inconclusive; ALOX12 inh: inconclusive

Results for COC(=O)CCC(NC(=O)c1cc(-c2ccc3c(c2)OCCO3)oc1C)C(=O)OC (stereo not given) ?
Sfp inh: 35.5µM*; PLK1 PBD inh: -29.7%; VDR inhibitor: -12.9%; ALOX12 inh: -1.6%

What do the screens show for `COC(=O)/C=C1\SC(N2CCOCC2)=C(c2ccc(OC)cc2)C1=O`?
Sfp inh: -85.6%; PLK1 PBD inh: 15µM*; VDR inhibitor: inconclusive; ALOX12 inh: -24.4%

What do the screens show for `Clc1cccc(N2CCN(Cc3nnc(-c4ccc(Br)s4)o3)CC2)c1`?
ALOX12 inh: -12.0%

How did COC(=O)c1cc2sc(Cl)cc2n1Cc1nc(-c2ccccc2)oc1C do in these assays?
Sfp inh: 79.4µM*; PLK1 PBD inh: -1.5%; VDR inhibitor: 3.9%; ALOX12 inh: 0.3%[57.4 µM]

Results for O=C(O)CCN1C(=O)c2ccc(NC(=O)CSc3ccccc3)cc2C1=O ?
Sfp inh: 7.2%; PLK1 PBD inh: 26.7µM*; VDR inhibitor: inconclusive; ALOX12 inh: -9.7%

How did Cc1ccc(NC(=O)CSc2nnc(CSc3nc(C)cc(C)n3)n2Cc2ccco2)c(C)c1 do in these assays?
Sfp inh: inconclusive; PLK1 PBD inh: -8.2%; VDR inhibitor: 14.7%; ALOX12 inh: 0.0%

Results for O=C(C=Cc1cccnc1)c1ccccc1 ?
PLK1 PBD inh: -8.6%; VDR inhibitor: inconclusive; ALOX12 inh: 0.2%

Results for CSc1cccc(NC(=O)CCCOc2cc(=O)n(C)c3ccccc23)c1 ?
PLK1 PBD inh: -8.8%; ALOX12 inh: -55.0%

What do the screens show for `COc1ccc(S(=O)(=O)N(C)c2ccc(C(=O)N3CCCC3)cc2)cc1`?
Sfp inh: 6.8%; PLK1 PBD inh: -6.6%; VDR inhibitor: -1.0%; ALOX12 inh: 3.9%

What do the screens show for `CN(c1ccc(C(=O)N2CCN(c3ccc(F)cc3)CC2)cc1)S(C)(=O)=O`?
Sfp inh: 5.4%; PLK1 PBD inh: 3.36µM*; VDR inhibitor: -17.6%; ALOX12 inh: -12.9%

How did Cc1ccccc1C(=O)NNC(=O)/C=C\C(=O)O do in these assays?
Sfp inh: 22.4µM*; PLK1 PBD inh: inconclusive; VDR inhibitor: -20.2%; ALOX12 inh: -8.8%

What do the screens show for `Cc1nsc(N)c1C(=O)OCc1csc(-c2cccc(Br)c2)n1`?
ALOX12 inh: -28.0%

What do the screens show for `CCN(c1ccccc1)S(=O)(=O)c1ccc(Cl)c(NC(=O)CN(C)C2CCN(C)CC2)c1`?
Sfp inh: 79.4µM*; PLK1 PBD inh: 3.7%; VDR inhibitor: 13.3%; ALOX12 inh: -26.7%

How did COc1ccc(NC(=S)Nc2nc(CC(=O)Nc3ccccc3OC)cs2)cc1 do in these assays?
Sfp inh: -10.9%; PLK1 PBD inh: -8.8%; VDR inhibitor: -8.5%; ALOX12 inh: inconclusive

What do the screens show for `COC(=O)CSC1=C(C#N)C(c2ccc(C)o2)CC(=O)N1` (stereo not given)?
Sfp inh: -11.7%; PLK1 PBD inh: -13.0%; VDR inhibitor: -5.9%; ALOX12 inh: 6.9%

How did COc1ccc(NC(=O)c2cccc3c(-c4cccnc4)coc23)cc1 do in these assays?
PLK1 PBD inh: -2.8%; ALOX12 inh: -11.9%

What do the screens show for `N#C/C(=C/c1cccc(O)c1)C(=O)NCc1ccc(Cl)cc1`?
Sfp inh: 0.8%; PLK1 PBD inh: -22.8%; VDR inhibitor: inconclusive; ALOX12 inh: -16.9%

Results for Cc1nc2cc(C(=O)OCC(=O)Nc3cccc(Cl)c3)ccc2n1-c1ccccc1 ?
Sfp inh: 10.8%; PLK1 PBD inh: -9.2%; VDR inhibitor: -21.0%; ALOX12 inh: 11.8%

What do the screens show for `CC(/C=C/c1ccco1)=N/NC(=O)c1ccc(C)nc1`?
Sfp inh: -6.7%; PLK1 PBD inh: -1.0%; VDR inhibitor: 5.9%; ALOX12 inh: 336.4%

What do the screens show for `CC1CCCCN1Cc1c(O)ccc2c(=O)c(-c3nc4ccccc4s3)coc12` (stereo not given)?
Sfp inh: 12.2%; PLK1 PBD inh: 21.2µM*; VDR inhibitor: -16.8%; ALOX12 inh: inconclusive
